This passage reports outcome and AC50 results from PubChem BioAssay (EPA / NIEHS).

Calls of active or inactive are those of the source. The calls were made as follows: active = hit-call score of the fitted dose curve at least 0.9, where 1 is the maximum; inactive = score below 0.9.

A short description of experiment [1]: ATG_E_Box_CIS: Attagene CIS-FACTORIAL HepG2 Assay for human Enhancer Box (E-box) (AID 2282936). As to conditions: HepG2 E-box cis-reporter transcription, actives raise or lower the signal. In outline: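 Cells: HepG2 (human liver), transient MRTU transfection. Exposure 24 h. RNA → oligo(dT) RT → PCR → 6-FAM label → HpaI → CE. Activity fitted both directions relative to DMSO.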

Experiment [2] is described as follows: ATG_M_61_CIS: Attagene CIS-FACTORIAL HepG2 Assay for M61 Transcription Factor (Internal Marker) (AID 2282937). As to conditions: HepG2 Attagene CIS-FACTORIAL M61 internal marker reporter; actives raise or lower the signal. The method, boiled down: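 Readout: fluorescent reporter mRNA fragments resolved by capillary electrophoresis after RT-PCR. Transiently transfected human HepG2 cells carried MRTU constructs reporting endogenous TF activity; 24 h chemical exposure; gain or loss of signal fitted relative to DMSO.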

Experiment [3] can be described thus: ATG_EGR_CIS: Attagene CIS-FACTORIAL HepG2 Assay for human Early Growth Response 1 (EGR1) (AID 2282938). As to conditions: HepG2 Attagene CIS-FACTORIAL EGR reporter mRNA; actives raise or lower the signal. The method, boiled down: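 Read-out: fluorescent reporter-mRNA fragments resolved by capillary electrophoresis after RT-PCR, 24 h post-dose in transiently transfected HepG2. Endogenous transcription-factor activity reported via cis-element-regulated reporter units; gain or loss fitted relative to DMSO.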

A short description of experiment [4]: ATG_M_19_CIS: Attagene CIS-FACTORIAL HepG2 Assay for M19 Transcription Factor (Internal Marker) (AID 2282939). As to conditions: HepG2 Attagene CIS-FACTORIAL M19 internal marker reporter; actives raise or lower the signal. In outline:
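Chemical-treated HepG2 (24 h) with MRTU constructs; reporter transcripts detected by fluorescent RT-PCR fragment analysis on capillary electrophoresis. Internal background marker, DMSO as baseline.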

The nature of experiment [5]: ATG_Ets_CIS: Attagene CIS-FACTORIAL HepG2 Assay for human Erythroblast Transformation Specific (ETS) (AID 2282941). As to conditions: HepG2 ETS cis-reporter transcription, actives raise or lower the signal. The method, boiled down: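 Steps: transfect HepG2 with multiple reporter units; treat compound 24 h; isolate RNA, DNase-treat, reverse-transcribe; PCR-amplify, label with 6-FAM, digest with HpaI; separate by capillary electrophoresis. Activity fitted both directions versus DMSO.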

Experiment [6] is described as follows: ATG_FoxO_CIS: Attagene CIS-FACTORIAL HepG2 Assay for human Forkhead box O (FoxO) (AID 2282943). As to conditions: HepG2 Attagene cis-reporter, FoxO element, mRNA; actives raise or lower the signal. In outline: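 Human hepatoma HepG2 cells carry transiently introduced reporter transcription units controlled by cis promoter elements. Chemical treatment lasted 24 h, and mRNA signal was compared with DMSO.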

Experiment [7] can be described thus: ATG_GLI_CIS: Attagene CIS-FACTORIAL HepG2 Assay for human Zinc Finger Protein GLI1 (AID 2282945). As to conditions: HepG2, Attagene cis-factorial reporter mRNA, GLI element; actives raise or lower the signal. In outline:
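Bidirectional curve fits relative to DMSO, using reporter mRNA levels from RT-PCR plus capillary electrophoresis. Cells were HepG2 transiently carrying cis-regulated reporter constructs, harvested 24 h after dosing.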

Experiment [8] addresses Bile acid receptor (Homo sapiens) (UniProt Q96RI1). Nature of the experiment: ATG_IR1_CIS: Attagene CIS-FACTORIAL HepG2 Assay for human Nuclear Receptor Subfamily 1 Group H Member 4 (NR1H4), IR1 submotif (AID 2282946). As to conditions: IR1 reporter transcription, actives raise or lower the signal. In outline: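 Cells (human HepG2) carry transiently transfected cis-promoter reporter transcription units. Compounds are incubated 24 h, total RNA is reverse-transcribed and amplified, and labelled fragments are resolved by capillary electrophoresis. Curves use DMSO as baseline.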

Experiment [9] is described as follows: ATG_GRE_CIS: Attagene CIS-FACTORIAL HepG2 Assay for human Glucocorticoid Response Elements (GRE) (AID 2282947). As to conditions: HepG2 GRE cis-reporter, Attagene multiplex mRNA; actives raise or lower the signal. The method, boiled down:
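Transient MRTU transfection of human HepG2 liver cells; cis-regulated reporters report endogenous factors. 24 h dosing → RNA isolation → RT-PCR → 6-FAM primer extension → HpaI cut → CE fragment analysis. Bidirectional fit, DMSO negative control.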

The nature of experiment [10]: ATG_ISRE_CIS: Attagene CIS-FACTORIAL HepG2 Assay for human Interferon Regulatory Factor 1 (IRF1) binding to an Interferon-Stimulated Response Element (ISRE) (AID 2282948). As to conditions: HepG2 ISRE cis-reporter (Attagene), mRNA transcription readout; actives raise or lower the signal. In outline:
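Transfected HepG2 (multiple reporter transcription units, cis elements) dosed 24 h. RNA → oligo(dT) RT → PCR → 6-FAM primer extension → HpaI → CE. DMSO = negative control/baseline.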

Experiment [11] in a line: ATG_M_32_CIS: Attagene CIS-FACTORIAL HepG2 Assay for M32 Transcription Factor (Internal Marker) (AID 2282949).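 Also: background control marker of the multiplexed CIS panel rather than a real target.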 As to conditions: HepG2 Attagene cis-factorial M32 reporter, mRNA; actives raise or lower the signal. The method, boiled down: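 HepG2 cells transiently transfected with multiplexed cis-regulated reporter units, dosed 24 h. Reporter mRNA quantified by RT-PCR, 6-FAM labelling, HpaI digestion and capillary electrophoresis; bidirectional fit vs DMSO.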

Experiment [12] is described as follows: ATG_M_06_CIS: Attagene CIS-FACTORIAL HepG2 Assay for M06 Transcription Factor (Internal Marker) (AID 2282950). As to conditions: HepG2 Attagene CIS-FACTORIAL M06 internal marker reporter; actives raise or lower the signal. In outline: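 Cells (HepG2, transiently carrying cis-driven reporter units) receive chemical for 24 h before RNA isolation. Reporter cDNA is PCR-amplified, FAM-labelled by primer extension, HpaI-digested and sized on a capillary analyser.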

The target in experiment [13] is Hypoxia-inducible factor 1-alpha (Homo sapiens) (UniProt Q16665). As to the kind of experiment: ATG_HIF1a_CIS: Attagene CIS-FACTORIAL HepG2 Assay for human Hypoxia Inducible Factor 1 (HIF1A) (AID 2282951). As to conditions: HepG2 Attagene cis-factorial HIF1a reporter transcription; actives raise or lower the signal. The method, boiled down: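 RT-PCR/capillary electrophoresis fluorescence readout of reporter transcripts from endogenous-TF-driven cis elements in transfected HepG2 cells, 24 h exposure; activity fitted in both directions against DMSO controls.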

Experiment [14] has as its target Hepatocyte nuclear factor 6 (Homo sapiens) (UniProt Q9UBC0). Nature of the experiment: ATG_HNF6_CIS: Attagene CIS-FACTORIAL HepG2 Assay for human Hepatocyte Nuclear Factor 6 (HNF6) (AID 2282952). As to conditions: HepG2 Attagene cis-factorial HNF6 reporter transcription; actives raise or lower the signal. In outline: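 HepG2 cells transiently transfected with cis-element-driven multiple reporter transcription units, dosed 24 h; reporter mRNA quantified by RT-PCR, FAM primer extension, HpaI digestion and capillary electrophoresis; bidirectional fit versus DMSO baseline.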

Experiment [15] concerns the target Heat shock factor protein 1 (Homo sapiens) (UniProt Q00613). As to the kind of experiment: ATG_HSE_CIS: Attagene CIS-FACTORIAL HepG2 Assay for human Heat Shock Transcription Factor 1 (HSE) (AID 2282953). As to conditions: HepG2 HSE cis-reporter, Attagene RNA transcription; actives raise or lower the signal. In outline:
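Liver-derived HepG2 cells carry transiently introduced multiple reporter units governed by cis promoters. Reporter RNA measured 24 h post-dose through reverse transcription, PCR amplification, fluorescent labelling and capillary electrophoresis, normalised to DMSO.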

The nature of experiment [16]: ATG_MRE_CIS: Attagene CIS-FACTORIAL HepG2 Assay for human Metal Responsive Element (MRE) (AID 2282954). As to conditions: HepG2 MRE cis-reporter transcription, Attagene multiplex; actives raise or lower the signal. In outline: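 Transient MRTU transfection of HepG2 (FuGene 6); 24 h dosing; total RNA → oligo(dT) RT, PCR, 6-FAM primer extension, HpaI cut, CE. Bidirectional fit vs DMSO.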

Experiment [17] in a line: ATG_ERE_CIS: Attagene CIS-FACTORIAL HepG2 Assay for Estrogen Response Element (ERE) (AID 2282940). As to conditions: HepG2 ERE cis-reporter, Attagene RNA transcript; actives raise or lower the signal. In outline:
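Human liver cells (HepG2) bearing transiently transfected, promoter-regulated reporter units were exposed 24 h. Reporter mRNA induction was detected by capillary electrophoresis of labelled RT-PCR products and fitted bidirectionally to DMSO.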

The nature of experiment [18]: ATG_GATA_CIS: Attagene CIS-FACTORIAL HepG2 Assay for human GATA Binding Protein (AID 2282944). As to conditions: HepG2 GATA cis-element reporter, Attagene multiplex mRNA; actives raise or lower the signal. The method, boiled down: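 Transfected cis-reporter HepG2 cells were treated with chemicals for 24 hours. Total RNA was then converted to cDNA, amplified with reporter-specific primers and analysed by fluorescent capillary electrophoresis, using DMSO-treated wells as baseline.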

The nature of experiment [19]: ATG_PBREM_CIS: Attagene CIS-FACTORIAL HepG2 Assay for human Phenobarbital-responsive Enhancer Module (PBREM) (AID 2282955). As to conditions: HepG2 PBREM cis-reporter, Attagene multiplexed transcription; actives raise or lower the signal. In outline:
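Reporter mRNA read by RT-PCR, 6-FAM primer extension, HpaI digestion and capillary electrophoresis. Transfected HepG2 cells, 24 h compound exposure. Gain or loss of signal fitted bidirectionally relative to DMSO baseline.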

Experiment [20] concerns the target Hepatocyte nuclear factor 3-beta (Homo sapiens) (UniProt Q9Y261). Nature of the experiment: ATG_FoxA2_CIS: Attagene CIS-FACTORIAL HepG2 Assay for human Forkhead box A2 (FOXA2) (AID 2282942). As to conditions: HepG2 cis-reporter transcription factor activity, 24 h; actives raise or lower the signal. In outline:
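Readout: fluorescent reporter transcripts resolved by capillary electrophoresis after RT-PCR. Transiently transfected HepG2, 24 h compound exposure, endogenous TF activity at cis promoter elements. Gain or loss of signal fitted relative to DMSO.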

Hypoxia-inducible factor 1-alpha (Homo sapiens), sequence (Q16665 whole entry, looked up): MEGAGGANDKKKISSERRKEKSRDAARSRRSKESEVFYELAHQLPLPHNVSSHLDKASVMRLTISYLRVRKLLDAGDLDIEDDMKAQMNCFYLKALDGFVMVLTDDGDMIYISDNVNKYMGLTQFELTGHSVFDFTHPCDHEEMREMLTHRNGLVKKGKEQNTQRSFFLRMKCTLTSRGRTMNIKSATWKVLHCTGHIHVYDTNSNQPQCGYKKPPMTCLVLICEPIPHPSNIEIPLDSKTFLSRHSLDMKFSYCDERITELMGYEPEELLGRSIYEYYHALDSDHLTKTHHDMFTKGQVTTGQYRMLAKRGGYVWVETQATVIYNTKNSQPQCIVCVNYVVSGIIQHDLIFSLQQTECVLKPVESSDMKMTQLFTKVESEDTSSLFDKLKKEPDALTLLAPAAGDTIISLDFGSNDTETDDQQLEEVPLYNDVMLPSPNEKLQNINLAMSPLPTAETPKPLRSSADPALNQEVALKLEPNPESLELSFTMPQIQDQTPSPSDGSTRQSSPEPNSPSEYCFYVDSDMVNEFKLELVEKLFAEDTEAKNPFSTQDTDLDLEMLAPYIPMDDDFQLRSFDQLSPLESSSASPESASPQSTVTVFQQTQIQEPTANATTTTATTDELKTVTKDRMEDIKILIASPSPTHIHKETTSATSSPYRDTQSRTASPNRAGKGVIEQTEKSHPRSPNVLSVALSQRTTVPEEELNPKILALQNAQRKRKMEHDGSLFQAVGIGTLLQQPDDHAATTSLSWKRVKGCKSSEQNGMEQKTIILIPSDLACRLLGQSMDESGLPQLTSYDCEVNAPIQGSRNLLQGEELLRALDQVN
Heat shock factor protein 1 (Homo sapiens), sequence (Q00613 whole entry, looked up): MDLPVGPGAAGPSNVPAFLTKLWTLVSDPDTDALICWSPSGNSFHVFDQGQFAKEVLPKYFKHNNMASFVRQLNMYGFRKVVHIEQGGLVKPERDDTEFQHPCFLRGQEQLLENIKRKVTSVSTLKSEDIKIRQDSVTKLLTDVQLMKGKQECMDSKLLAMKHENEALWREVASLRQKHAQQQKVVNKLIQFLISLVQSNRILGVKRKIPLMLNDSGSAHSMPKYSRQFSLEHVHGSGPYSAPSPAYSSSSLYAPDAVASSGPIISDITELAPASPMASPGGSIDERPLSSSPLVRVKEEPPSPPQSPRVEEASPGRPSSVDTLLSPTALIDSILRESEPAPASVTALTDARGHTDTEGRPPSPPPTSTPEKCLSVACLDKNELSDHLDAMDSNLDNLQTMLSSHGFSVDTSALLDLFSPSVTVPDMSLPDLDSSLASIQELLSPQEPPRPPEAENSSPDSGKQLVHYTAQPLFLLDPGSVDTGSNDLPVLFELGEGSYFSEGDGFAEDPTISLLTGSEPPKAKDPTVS
Bile acid receptor (Homo sapiens), sequence (Q96RI1 whole entry, looked up, the tested form may be a part): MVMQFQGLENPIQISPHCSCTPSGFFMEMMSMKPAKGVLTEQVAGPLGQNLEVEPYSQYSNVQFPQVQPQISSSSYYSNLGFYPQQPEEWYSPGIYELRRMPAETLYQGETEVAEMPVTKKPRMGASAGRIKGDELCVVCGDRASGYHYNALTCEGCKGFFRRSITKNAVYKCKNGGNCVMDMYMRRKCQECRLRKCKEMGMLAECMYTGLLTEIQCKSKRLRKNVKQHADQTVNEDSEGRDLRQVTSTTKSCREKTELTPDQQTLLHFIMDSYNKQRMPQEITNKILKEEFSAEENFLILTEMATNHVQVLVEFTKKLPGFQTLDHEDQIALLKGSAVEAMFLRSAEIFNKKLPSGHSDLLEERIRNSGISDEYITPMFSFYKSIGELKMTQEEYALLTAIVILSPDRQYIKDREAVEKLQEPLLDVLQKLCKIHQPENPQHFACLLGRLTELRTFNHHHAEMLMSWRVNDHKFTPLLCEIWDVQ
Hepatocyte nuclear factor 6 (Homo sapiens), sequence (Q9UBC0 whole entry, looked up): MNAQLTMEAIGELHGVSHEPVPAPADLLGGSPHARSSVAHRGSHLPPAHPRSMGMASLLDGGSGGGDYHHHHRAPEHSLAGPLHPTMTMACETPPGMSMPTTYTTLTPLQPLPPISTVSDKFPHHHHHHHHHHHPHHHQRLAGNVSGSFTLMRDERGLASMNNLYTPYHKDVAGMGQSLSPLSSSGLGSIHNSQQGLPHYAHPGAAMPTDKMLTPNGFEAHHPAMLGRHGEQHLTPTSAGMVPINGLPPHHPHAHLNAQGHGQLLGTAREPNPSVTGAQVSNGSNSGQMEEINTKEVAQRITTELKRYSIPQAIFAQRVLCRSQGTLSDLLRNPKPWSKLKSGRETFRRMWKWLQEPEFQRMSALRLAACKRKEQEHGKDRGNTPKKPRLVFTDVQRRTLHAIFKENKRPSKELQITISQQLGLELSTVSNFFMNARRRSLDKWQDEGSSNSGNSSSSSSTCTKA
Hepatocyte nuclear factor 3-beta (Homo sapiens), sequence (Q9Y261 whole entry, looked up): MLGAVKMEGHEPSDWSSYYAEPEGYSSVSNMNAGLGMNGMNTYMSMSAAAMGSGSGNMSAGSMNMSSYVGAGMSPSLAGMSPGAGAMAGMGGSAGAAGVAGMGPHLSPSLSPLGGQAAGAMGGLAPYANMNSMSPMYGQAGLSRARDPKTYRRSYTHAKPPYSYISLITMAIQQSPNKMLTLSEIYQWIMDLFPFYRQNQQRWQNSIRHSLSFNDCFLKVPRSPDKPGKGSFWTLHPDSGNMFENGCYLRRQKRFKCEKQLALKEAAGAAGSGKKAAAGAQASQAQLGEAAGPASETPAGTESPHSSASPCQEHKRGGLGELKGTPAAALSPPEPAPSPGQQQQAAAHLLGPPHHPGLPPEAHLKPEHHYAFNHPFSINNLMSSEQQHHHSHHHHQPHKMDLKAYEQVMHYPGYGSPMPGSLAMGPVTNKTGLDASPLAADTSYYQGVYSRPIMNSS

Turning to `CCCCCCCCCCCCCCCC(=O)OCC`, the outcome in [1], in [2], in [3], in experiment [4], in experiment [5] and in experiment [6] was inactive. Moreover, the compound was called inactive in [7], in experiment [8], in experiment [9], in [10], in experiment [11] and in experiment [12]. Also, the result in experiment [13], in experiment [14], in experiment [15] and in [16] was inactive.
One may read the AC50 as the concentration at which the activity in the assay is half-maximal. With `CC[C@H]1OC(=O)[C@H](C)[C@@H](O[C@H]2C[C@@](C)(OC)[C@@H](O)[C@H](C)O2)[C@H](C)[C@@H](O[C@@H]2O[C@H](C)C[C@H](N(C)C)[C@H]2O)[C@](C)(O)C[C@@H](C)C(=NOCOCCOC)[C@H](C)[C@@H](O)[C@]1(C)O`, the result in experiment [1], in experiment [2], in experiment [3], in [4], in experiment [5] and in experiment [6] was inactive. In addition, the call in experiment [7], in experiment [8], in experiment [9], in experiment [10], in experiment [13] and in experiment [14] was inactive. Besides, the call in experiment [15] and in experiment [16] was inactive. Further, the half-maximal activity concentration (AC50) in experiment [17] was 37.6 µM (active).
For `O=c1c2ccccc2nnn1CCl`, the outcome in experiment [1], in experiment [2], in experiment [3], in experiment [4], in experiment [17] and in [5] was inactive. In addition, the result in experiment [18], in experiment [7], in experiment [9], in [10], in experiment [11] and in [13] was inactive. Moreover, the call in experiment [14], in experiment [15], in experiment [16] and in experiment [19] was inactive.
Consider `OCCCS`, for which the result in experiment [1], in experiment [2], in experiment [3], in experiment [4], in experiment [5] and in [20] was inactive. Also, the compound was classed as inactive in [6], in [18], in [7], in experiment [8], in [9] and in experiment [10]. The outcome in [11], in experiment [13], in experiment [14], in [15], in experiment [16] and in experiment [19] was inactive.
On to `CC(=O)OC(C)C`, for which the outcome in [1], in experiment [2], in [3], in experiment [4], in [5] and in [20] was inactive. Besides, the compound was called inactive in experiment [6], in [18], in experiment [7], in experiment [8], in experiment [9] and in [10]. For the same compound, the compound was called inactive in [11], in experiment [13], in experiment [14], in experiment [15] and in experiment [16].
